Results from the supplement of paper PMC12636033.
± gives the standard deviation of the averaged measurements. In all, about 33,000 sequences were measured (“E-score (rank enrichment, -0.5 to 0.5)”: median about -0.0028, highest 2% from about 0.23 on). The full list was thinned out, with the highest values kept by preference.

What follows are sequences tested on 2Sb-muMax20 (muMax20 with two 1,3-bis(methyl)benzene Cys staples, A13C/A17C and Q88C/A92C, C-terminal Lys) (assay: PBM 8-mer E-score (E-score (rank enrichment, -0.5 to 0.5)); higher = stronger preferential binding).
Description: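 Protein binding microarray (universal PBM chip covering all 10-mers in fixed probe flanks) with chemically synthesized human Max(13-93) bHLH-LZ analogs (not full-length Max) bearing noncanonical residues (hArg, Tha, Aib, Nle at 65) and aromatic Cys staples. Read-out per 8-mer (and its reverse complement): E-score (rank-based enrichment, -0.5 to 0.5) and Z-score of median probe intensity.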

Sequence	PBM 8-mer E-score
GAAAGCTC	-0.175 ± 0.051
AATGAAGG	0.0344 ± 0.037
AATCACGC	0.125 ± 0.047
GCGTATGA	0.0375 ± 0.06
CAGCACGC	-0.176 ± 0.048
CCTAAACC	0.0137 ± 0.051
GCTTATTA	0.1305 ± 0.0011
CTCCCGCA	0.0448 ± 0.016
TAGACCCA	0.243 ± 0.021
AGCGAATC	0.0438 ± 0.019
CATGTTGA	0.257 ± 0.02
ATCAAGAA	0.121 ± 0.044
GTCCCCTA	0.093 ± 0.011
TTCAGGAA	-0.0598 ± 0.038
GATCTCCC	0.122 ± 0.056
AGGGGCAT	0.272 ± 0.028
CCGCGCGC	0.01 ± 0.0081
AATAGTTC	0.0849 ± 0.052
TCACGGGA	-0.0219 ± 0.047
ACATGTGC	0.167 ± 0.0089
CATTGTAC	0.238 ± 0.031
GAGGATGA	0.0986 ± 0.081

Sequence	PBM 8-mer E-score
AAGCCTGA	-0.17 ± 0.034
CTCGAGCC	0.0235 ± 0.047
ACGCATAA	0.17 ± 0.01
CCTACACG	-0.0783 ± 0.048
AACCGTAT	-0.0505 ± 0.036
CCGCTGTA	-0.00727 ± 0.018
CACTTGGG	0.176 ± 0.012
CATTCGAG	0.0428 ± 0.017
GATAATAA	0.191 ± 0.037
ATTACCCA	0.2414 ± 0.0019
CATGGCAA	-0.0308 ± 0.0076
CACTATTA	0.133 ± 0.036
GATGGACC	-0.139 ± 0.026
AAAAACGA	0.256 ± 0.03
ATAAACAC	0.0999 ± 0.056
AATGCTTG	-0.00273 ± 0.049
CAGTAAGG	-0.0281 ± 0.052
CCGTGGAG	-0.106 ± 0.074
AGTTGTAG	0.0711 ± 0.018
GGAGTAGA	0.139 ± 0.0065
GTATTACA	0.253 ± 0.024
CTAATTAC	0.139 ± 0.051

Sequence	PBM 8-mer E-score
AATACGTC	0.0547 ± 0.024
CCACTTAA	0.0781 ± 0.04
GTAGAAAA	0.0997 ± 0.012
GCGGGGAA	0.247 ± 0.02
TTAGATAA	0.113 ± 0.021
AGGAAACA	0.0889 ± 0.046
ACCCATAC	0.119 ± 0.051
CACGTGCA	0.417 ± 0.026
ACGCATAG	-0.0652 ± 0.023
CCTTCACA	0.298 ± 0.014
GACTCAGA	-0.115 ± 0.064
GTCCCCAA	0.0368 ± 0.035
CATGTTTA	0.239 ± 0.024
ACTGTTAG	-0.0514 ± 0.065
CCATATGG	0.322 ± 0.0072
ATACAAGA	-0.044 ± 0.011
ATTTAAAC	0.167 ± 0.021
GATTCGAC	-0.119 ± 0.031
AAGATCTA	-0.0269 ± 0.015
ACTCCCCT	0.266 ± 0.028
TAGAACGA	0.0786 ± 0.036
ACGTGTGA	0.0598 ± 0.014

Sequence	PBM 8-mer E-score
CTAACAAA	0.144 ± 0.04
ATCTTGTA	-0.0155 ± 0.031
CACACAAA	0.167 ± 0.033
AACCATAA	0.13 ± 0.018
CCTGTTAA	0.0396 ± 0.043
GAATTATA	0.141 ± 0.061
ATACGTAA	0.115 ± 0.0061
CACGTGAA	0.369 ± 0.02
AAACACGA	0.14 ± 0.053
GAATAACA	0.186 ± 0.011
AGGGGTGG	0.287 ± 0.046
AATTGGGC	0.1581 ± 0.00092
AGAACCAG	-0.11 ± 0.019
AATAGCAC	0.0775 ± 0.071
CCCGCCTC	0.0922 ± 0.074
ACTACTAT	0.173 ± 0.036
AAGGGGTG	0.117 ± 0.065
AACAATTG	0.143 ± 0.022
AATATCCG	-0.0514 ± 0.051
AAAAGGCA	0.0454 ± 0.064
AGTATAAT	0.24 ± 0.091
